The record followed here is ChEMBL document CHEMBL3988442, “University of Dundee, Small-Polar-MMV Screening Library” (2021).

Out of some 48,000 compounds screened, about 13,000 (27%) showed an effect of 50% or more. The list shows a part of the results.

This experiment deals with Wolbachia pipientis. Nature of the experiment: Anti-Wolbachia Cell-Based Screen. More on the design: scale not given: in the data most compounds retested in dose-response had high values. Format: functional. As to conditions: 5 µM.
For the compound `CCOCCC(=O)NC(Cc1ccc(C)cc1)c1ccccn1` (centres undefined), the “Percent Effect” value is listed as 30.55%.

As for `COc1cccc(CN2CCN(c3ccc4nncn4n3)C(C)C2)c1` (centres undefined), the “Percent Effect” value is reported as -8.631%.

`COCC1CC2(CCN(S(=O)(=O)C3CC3)CC2)CN1c1ncccn1.O=C(O)C(F)(F)F` (centres undefined): the “Percent Effect” value is recorded as -3.839%.

As for `CC(C)C(=O)N1CCCC12CCN(C(=O)c1ccno1)C2` (centres undefined), the “Percent Effect” value is -2.946%.

In the case of `CCC(C)Oc1ccccc1CN1Cc2ncccc2C1=O` (centres undefined), the “Percent Effect” value was 3.69%.

`COCC(=O)Nc1nccn1Cc1ccc(Br)cc1`: the “Percent Effect” value is given as 8.757%.

As for `O=C(NCCc1cccnc1)C1CCCN(Cc2ccco2)C1` (centres undefined), the “Percent Effect” value is -20.69%.

As to `CCOCCCNC(=O)CN(c1cccc(F)c1)S(C)(=O)=O`, the “Percent Effect” value is reported as 112.7%.

With `CN(Cc1ccco1)Cc1cnc2n1CCN(S(C)(=O)=O)CC2.O=C(O)C(F)(F)F`, the “Percent Effect” value is recorded as 3.882%.

Regarding `CC(=O)N1CCc2nc(N3CCCC3)nc(C)c2C1`, the “Percent Effect” value is 96.78%.

For the compound `CCOc1ccc(Cl)c(C(=O)N2CCN(CC(C)(C)O)CC2)n1`, the “Percent Effect” value came out at 117.3%.

Take `Cc1nn(C)c(N(C)C)c1CNCC(O)COc1ccccc1.Cl` (centres undefined): the “Percent Effect” value came out at -3.331%.

With `CC(O)c1cccc(-n2c(CCC(=O)O)nc3ccccc32)c1` (centres undefined), the “Percent Effect” value is recorded as 17.57%.

On to `CCc1ccc(CNc2cc(N3CCCC3CO)ncn2)s1` (centres undefined), for which the “Percent Effect” value came to 110.8%.

As to `CC(C)CS(=O)(=O)N1CCC2(CC1)CCn1c(-c3cnn(C)c3)cnc12`, the “Percent Effect” value is listed as 2.953%.

For the compound `CCN(C)Cc1nc(-c2ccccc2NS(C)(=O)=O)oc1C`, the “Percent Effect” value is on record as 17.24%.

In the case of `COCC1CN(Cc2ccsc2)Cc2cnn(C)c21` (centres undefined), the “Percent Effect” value is given as 97.33%.

Take `Cl.Cl.O=C(NCc1cncc2c1CCN(C1CCOC1)C2)c1ccco1` (centres undefined): the “Percent Effect” value worked out at 112.9%.

Take `COc1ccc(CN2C[C@@H]3CN(Cc4ccncc4)C[C@@H]3C2=O)cc1.O=C(O)C(F)(F)F.O=C(O)C(F)(F)F`: the “Percent Effect” value was -12.53%.

On to `CNc1cc(C)nc(C2CN(Cc3ccc(C)nc3)CCO2)c1` (centres undefined), for which the “Percent Effect” value turned out to be -3.28%.

Regarding `Cc1c(C(C)NC2CCCC2)cnn1-c1ccc(F)cc1F` (centres undefined), the “Percent Effect” value is listed as 1.139%.

For `CNC(=O)c1cc2c(nc1NCC(C)C)CCN(S(=O)(=O)C1CC1)CC2`, the “Percent Effect” value is recorded as -0.7375%.

Take `Cc1cnc(CN2CCCC(c3nc4ccccc4n3C(C)C)C2)o1` (centres undefined): the “Percent Effect” value is -8.983%.

With `COCCC(=O)N1CCC2(CN(Cc3cccc(F)c3)C2)C1`, the “Percent Effect” value is listed as -10.24%.

As for `CC(Sc1nnnn1C1CCOCC1)C(=O)NC1CCCCC1` (centres undefined), the “Percent Effect” value was -2.14%.

On to `COCCCS(=O)(=O)N1CCN(c2cccc(O)c2)CC1`, for which the “Percent Effect” value is on record as -6.016%.

As for `CCC(C)(C)C(=O)N1C[C@@H]2C[C@@H](c3nnc(C)[nH]3)O[C@@H]2C1`, the “Percent Effect” value is on record as 92.76%.

With `O=C(O)COc1ccc(Cl)cc1CN1CCC2(CCOCC2)CC1`, the “Percent Effect” value was 5.352%.

For the compound `O=C(NC1CCCC1)c1cc2c(s1)CCN2C(=O)c1ccccc1`, the “Percent Effect” value is 94.77%.

Take `Cc1nc2ccccc2n1Cc1cc(C(=O)N(C)C2CCOCC2)no1`: the “Percent Effect” value is 169.5%.

Turning to `CC(C)c1nc(S(=O)(=O)N(C)c2cc(F)ccc2F)c[nH]1`, the “Percent Effect” value is listed as 7.665%.

Consider `Cc1ccc(C)c2c(O)cc(CNCC(=O)N3CCCC3)nc12`, for which the “Percent Effect” value is given as -11.62%.

In the case of `CSc1ncc(C(=O)N2CCC(O)(CN3CCOCC3)C(C)(C)C2)cn1` (centres undefined), the “Percent Effect” value was -3.216%.

For the compound `COCCCC(=O)NC1(c2cccc(Br)c2)CC1`, the “Percent Effect” value is reported as -6.052%.

`CSc1cc2c(cc1NC(=O)NCc1ccco1)OCCO2`: the “Percent Effect” value is recorded as -2.93%.

On to `Cc1ccc(C(=O)N2C[C@@H]3CN(c4ncccn4)C[C@@H]3C2)cc1`, for which the “Percent Effect” value is listed as 3.247%.

Consider `Fc1cccc2[nH]c(CN3CCc4cncnc4C3)nc12`, for which the “Percent Effect” value was found to be 8.027%.

As to `Cc1cnn(C2CN(CC(=O)N(C)Cc3cccs3)C2)c1`, the “Percent Effect” value was determined as -27.07%.

`CO[C@H]1CCN(C(=O)c2ccc3[nH]nnc3c2)C[C@@]12CCCO2`: the “Percent Effect” value was found to be 102.9%.

`O=C(Nc1ccc2c(c1)OCO2)N1CCN(CCc2ccccc2)CC1`: the “Percent Effect” value was found to be 10.38%.

Regarding `CCC[C@H]1CN(c2nccc(OC)n2)C[C@@H]1NS(=O)(=O)N(C)C`, the “Percent Effect” value was 12.34%.

In the case of `CCS(=O)(=O)c1ccc(CNc2c(Cl)cccc2C#N)cc1`, the “Percent Effect” value is given as -6.207%.

For the compound `O=S(=O)(c1ccc(F)cc1)n1cc(Cl)cn1`, the “Percent Effect” value came out at 120.8%.

With `COc1nccnc1N1CCN(Cc2ccc(F)cc2)C(=O)C1`, the “Percent Effect” value turned out to be -14.02%.

Take `Cc1cc(NC(=O)NCCc2ccccc2)n(C)n1`: the “Percent Effect” value is listed as -5.779%.

As to `CC(C)N(C)Cc1cnc2n1CCN(Cc1cccc(C#N)c1)C2`, the “Percent Effect” value was determined as 113.4%.

Regarding `COc1ccc(NC(=O)Nc2cnc(N3CCN(C)CC3)nc2)cc1Cl`, the “Percent Effect” value came out at 89.39%.

`O=C(CCS(=O)(=O)C1CCCC1)N1CCC(O)(C(F)(F)F)C1` (centres undefined): the “Percent Effect” value was -5.456%.

`Fc1ccccc1Cc1noc(CN2CCC(N3CCSCC3)CC2)n1`: the “Percent Effect” value is on record as 5.463%.

Regarding `CC(C)Cn1cnnc1C1CCCN1C(=O)OC(C)(C)C` (centres undefined), the “Percent Effect” value turned out to be 4.117%.

As to `Cc1cccc2c1cnn2CCCNC(=O)CCCC(=O)O`, the “Percent Effect” value is -9.765%.

On to `CC(C)CCC(C)NC(=O)c1ccc(OCC(N)=O)cc1` (centres undefined), for which the “Percent Effect” value is listed as -5.752%.

For the compound `Cc1cccc(-c2noc(CN3CC(n4cc(C)cn4)C3)n2)c1`, the “Percent Effect” value is given as 6.599%.

For the compound `Cc1ccc(S(=O)(=O)Nc2c(C)nn(C)c2C)cc1C`, the “Percent Effect” value is given as -30.32%.

As for `Cc1nsc(NC2CCOC3(CCCC3)C2)n1` (centres undefined), the “Percent Effect” value is listed as -8.543%.

Consider `CCC(C(=O)NCC1CCN(c2cnn(C)c(=O)c2)CC1)n1cccn1` (centres undefined), for which the “Percent Effect” value is 4.446%.

As for `CC(Cc1ccco1)NC(=O)Nc1ccc(N2CCOCC2)nc1` (centres undefined), the “Percent Effect” value stood at -10%.

With `Cc1cc(C(=O)N2CCc3ncnc(-c4cnn(C)c4)c3CC2)c(C)o1`, the “Percent Effect” value is listed as 88.25%.

As for `COc1ccc(CNC(C)c2cnc3cc(C)nn3c2C)cc1` (centres undefined), the “Percent Effect” value was 8.81%.

Consider `COc1ccnc(N2CCN(Cc3ncc(C(C)(C)C)o3)CC2)n1`, for which the “Percent Effect” value is on record as 7.68%.

Take `N#Cc1ccc(N2CCCC3(CCC(=O)N3CC3CC3)CC2)nc1.O=C(O)C(F)(F)F` (centres undefined): the “Percent Effect” value is recorded as 105.4%.

As to `Cn1ccc(CN2CCCC2c2ccc3c(c2)OCCCO3)cc1=O` (centres undefined), the “Percent Effect” value came to 3.687%.

`CC(C)=CCN1C[C@@H](C(=O)O)C[C@H](C(=O)Nc2ccc(C)nc2)C1`: the “Percent Effect” value was found to be 93.94%.

For `CCc1cc(O)nc(C2CCCN2C(=O)c2cccnc2)n1` (centres undefined), the “Percent Effect” value is recorded as -9.162%.
